Laboratory results published in PubChem BioAssay (EPA / NIEHS).
The source made the active and inactive calls. Rule for the calls: active = hit-call score of the fitted dose curve at least 0.9, where 1 is the maximum; inactive = score below 0.9.

What was measured:
Conditions in all cases: mRNA level, 48 h; actives raise or lower the signal
[1] = read-out: Glutamate-cysteine ligase catalytic (GCLC), GCLC (gene 2729); assay: LTEA_HepaRG_GCLC: Life Technologies and Expression Analysis (LTEA) Assay for Glutamate-cysteine ligase catalytic (GCLC) using HepaRG (AID 2283498)
In short: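 HepaRG, 48 h exposure, 8-pt half-log series from 100 uM, 0.5% DMSO vehicle; TaqMan qRT-PCR for GCLC mRNA, housekeeping-normalized; bidirectional curve fit vs DMSO baseline.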

[2] = read-out: growth arrest and DNA damage 45 (GADD45G), GADD45G (gene 10912); assay: LTEA_HepaRG_GADD45G: Life Technologies and Expression Analysis (LTEA) Assay for growth arrest and DNA damage 45 (GADD45G) using HepaRG (AID 2283499)
In short: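 Differentiated human HepaRG cells, 48 h post-plating, exposed 48 h in serum-free induction medium to 8 half-log concentrations (top 100 uM, 0.5% DMSO) in duplicate. GADD45G mRNA measured by Fluidigm TaqMan qRT-PCR, normalized to ACTB, GAPDH, POLR2A; bidirectional fit versus DMSO.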

[3] = read-out: Glutamate-cysteine ligase regulatory (GCLM), GCLM (gene 2730); assay: LTEA_HepaRG_GCLM: Life Technologies and Expression Analysis (LTEA) Assay for Glutamate-cysteine ligase regulatory (GCLM) using HepaRG (AID 2283500)
In short: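 Endpoint is GCLM transcript level by qRT-PCR, normalized to three housekeeping genes, after 48 h chemical exposure of human HepaRG cells (0.5% DMSO vehicle, top 100 uM, half-log dilutions). Fitting was bidirectional relative to DMSO.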

[4] = read-out: Glutathione S-transferase M3 (GSTM3), GSTM3 (gene 2947); assay: LTEA_HepaRG_GSTM3: Life Technologies and Expression Analysis (LTEA) Assay for Glutathione S-transferase M3 (GSTM3) using HepaRG (AID 2283501)
In short: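 Differentiated human HepaRG cells were exposed in duplicate for 48 h in serum-free induction medium, 8 points from 100 uM top in half-log steps, 0.5% DMSO. GSTM3 mRNA was measured by TaqMan qRT-PCR, normalized to ACTB, GAPDH and POLR2A; bidirectional fit versus DMSO.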

[5] = read-out: Heat shock 70 kDa protein 1 (HSPA1A), gene 3303; assay: LTEA_HepaRG_HSPA1A: Life Technologies and Expression Analysis (LTEA) Assay for Heat shock 70 kDa protein 1 (HSPA1A) using HepaRG (AID 2283502)
In short: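 Cells were plated and cultured for 48 h, then switched to serum-free induction medium. Chemicals were added at eight half-log concentrations up to 100 uM for 48 h. RNA was then isolated and HSPA1A measured by qRT-PCR with bidirectional curve fitting against DMSO.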

[6] = read-out: Hypoxia-inducible factor 1-alpha (Homo sapiens) (UniProt Q16665); assay: LTEA_HepaRG_HIF1A: Life Technologies and Expression Analysis (LTEA) Assay for Hypoxia-inducible factor 1 (HIF1A) Trancription factor using HepaRG (AID 2283503)
In short: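 HIF1A transcript level read by qRT-PCR (ACTB, GAPDH, POLR2A normalization) after 48 h chemical exposure of HepaRG cultures. Eight half-log concentrations, top 100 uM, 0.5% DMSO vehicle, duplicates; bidirectional curve fit against DMSO baseline.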

[7] = read-out: 3-Hydroxy-3-Methylglutaryl-CoA Synthase 2 (HMGCS2), HMGCS2 (gene 3158); assay: LTEA_HepaRG_HMGCS2: Life Technologies and Expression Analysis (LTEA) Assay for 3-Hydroxy-3-Methylglutaryl-CoA Synthase 2 (HMGCS2) using HepaRG (AID 2283504)
In short: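 Human HepaRG cells in serum-free induction medium were exposed in duplicate for 48 h to 8-point half-log series from 100 uM top in 0.5% DMSO. HMGCS2 mRNA measured by TaqMan qRT-PCR, normalised to ACTB, GAPDH, POLR2A; bidirectional fit versus DMSO.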

HGF (gene 3082) = assay: LTEA_HepaRG_HGF: Life Technologies and Expression Analysis (LTEA) Assay for Hepatocyte Growth Facto (HGF) using HepaRG (AID 2283505)
In short: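 Differentiated HepaRG cells in serum-free induction medium exposed 48 h in duplicate, 8 half-log concentrations from 100 uM in 0.5% DMSO. HGF mRNA by qRT-PCR, normalised to ACTB, GAPDH, POLR2A; bidirectional fitting.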

[8] = read-out: Insulin Like Growth Factor 1 (IGF1), IGF1 (gene 3479); assay: LTEA_HepaRG_IGF1: Life Technologies and Expression Analysis (LTEA) Assay for Insulin Like Growth Factor 1 (IGF1) using HepaRG (AID 2283506)
In short: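 Cells are thawed, plated and cultured 48 h, then exposed in duplicate to chemical (highest 100 uM, half-log steps, 0.5% DMSO) for another 48 h. Total RNA is analysed by Fluidigm qRT-PCR for IGF1 expression relative to vehicle.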

[9] = read-out: Intercellular Adhesion Molecule 1 (ICAM1), ICAM1 (gene 3383); assay: LTEA_HepaRG_ICAM1: Life Technologies and Expression Analysis (LTEA) Assay for Intercellular Adhesion Molecule 1 (ICAM1) using HepaRG (AID 2283507)
In short: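 Differentiated human HepaRG cells in serum-free induction medium exposed 48 h in duplicate to 8 half-log concentrations (top 100 uM, 0.5% DMSO). ICAM1 mRNA quantified by TaqMan qRT-PCR, normalized to ACTB, GAPDH and POLR2A; bidirectional fitting versus DMSO.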

[10] = read-out: Insulin-like growth factor-binding protein 1 (IGFBP1), IGFBP1 (gene 3484); assay: LTEA_HepaRG_IGFBP1: Life Technologies and Expression Analysis (LTEA) Assay for Insulin-like growth factor-binding protein 1 (IGFBP1) using HepaRG (AID 2283508)
In short: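 HepaRG cells, plated 48 h then switched to serum-free induction medium, exposed in duplicate for 48 h to 8-point half-log series from 100 uM in 0.5% DMSO. mRNA measured by qRT-PCR, normalized to ACTB/GAPDH/POLR2A; bidirectional fit versus DMSO.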

[11] = read-out: Interleukin 6 (IL6), IL6 (gene 3569); assay: LTEA_HepaRG_IL6: Life Technologies and Expression Analysis (LTEA) Assay for Interleukin 6 (IL6) using HepaRG (AID 2283509)
In short: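 qRT-PCR read-out of IL6 transcript, normalized to three housekeeping genes, after 48 h chemical exposure of HepaRG cells; 8-point half-log series, top 100 uM, 0.5% DMSO vehicle. Bidirectional curve fitting against DMSO baseline.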

[12] = read-out: Interleukin 6 Receptor (IL6R), IL6R (gene 3570); assay: LTEA_HepaRG_IL6R: Life Technologies and Expression Analysis (LTEA) Assay for Interleukin 6 Receptor (IL6R) using HepaRG (AID 2283510)
In short: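 Cells were thawed, plated and cultured 48 h, then medium was changed to serum-free induction medium. Chemicals were added in duplicate (100 uM top, half-log steps, 0.5% DMSO) for 48 h. Lysates were analyzed by qRT-PCR for IL6R expression.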

[13] = read-out: Potassium channel subfamily K member 1 (KCNK1), KCNK1 (gene 3775); assay: LTEA_HepaRG_KCNK1: Life Technologies and Expression Analysis (LTEA) Assay for Potassium channel subfamily K member 1 (KCNK1) using HepaRG (AID 2283511)
In short: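 HepaRG, 48 h exposure, 8-pt half-log series top 100 uM, 0.5% DMSO vehicle, duplicates. Readout: KCNK1 transcript by qRT-PCR (Fluidigm array), housekeeping-normalized; bidirectional curve fit relative to DMSO baseline.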

[14] = read-out: Keratin 19 (KRT19), KRT19 (gene 3880); assay: LTEA_HepaRG_KRT19: Life Technologies and Expression Analysis (LTEA) Assay for Keratin 19 (KRT19) using HepaRG (AID 2283512)
In short: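 Differentiated HepaRG cells in serum-free induction medium, exposed 48 h in duplicate to 8 half-log concentrations up to 100 uM in 0.5% DMSO. KRT19 mRNA by qRT-PCR, normalized to ACTB, GAPDH, POLR2A; bidirectional fit vs DMSO.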

[15] = read-out: JUN Transcription Factor, JUN (gene 3725); assay: LTEA_HepaRG_JUN: Life Technologies and Expression Analysis (LTEA) Assay for JUN Transcription Factor using HepaRG (AID 2283513)
In short: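 Read-out is JUN transcript level by TaqMan qRT-PCR, normalized to ACTB, GAPDH and POLR2A, after 48 h chemical treatment of HepaRG cells. Concentration-response spanned eight half-log points up to 100 uM in 0.5% DMSO.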

[16] = read-out: Lipase C (LIPC), LIPC (gene 3990); assay: LTEA_HepaRG_LIPC: Life Technologies and Expression Analysis (LTEA) Assay for Lipase C (LIPC) using HepaRG (AID 2283514)
In short: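 HepaRG, 48 h exposure, 8-pt half-log series from 100 uM in 0.5% DMSO, duplicates. Readout: LIPC mRNA by Fluidigm qRT-PCR, housekeeping-normalized (ACTB/GAPDH/POLR2A). Gain or loss fitted bidirectionally against DMSO baseline.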

[17] = read-out: Lipoprotein lipase (LPL), LPL (gene 4023); assay: LTEA_HepaRG_LPL: Life Technologies and Expression Analysis (LTEA) Assay for Lipoprotein lipase (LPL) using HepaRG (AID 2283515)
In short: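 HepaRG, 48 h exposure, 8-pt half-log dilutions from 100 uM, 0.5% DMSO vehicle, duplicates; qRT-PCR (Fluidigm array) of LPL mRNA vs housekeeping genes; bidirectional curve fit relative to DMSO baseline.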

[18] = read-out: MicroRNA 122 (MIR122), gene 406906; assay: LTEA_HepaRG_MIR122: Life Technologies and Expression Analysis (LTEA) Assay for MicroRNA 122 (MIR122) using HepaRG (AID 2283516); note: the transcript read is the microRNA miR-122
In short: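 Human liver HepaRG cultures receive test chemicals for 48 h at eight half-log concentrations from 100 uM. Expression is quantified by qRT-PCR with ACTB/GAPDH/POLR2A normalization and fitted bidirectionally against 0.5% DMSO.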

[19] = read-out: matrix metalloproteinase-10 (MMP10), MMP10 (gene 4319); assay: LTEA_HepaRG_MMP10: Life Technologies and Expression Analysis (LTEA) Assay for matrix metalloproteinase-10 (MMP10) using HepaRG (AID 2283517)
In short: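 Transcript levels come from Fluidigm qRT-PCR normalized to three housekeeping genes, with curves fitted bidirectionally against 0.5% DMSO. Human HepaRG cells were dosed for 48 hours at concentrations up to 100 uM.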

Measured: outcome

Chain of Hypoxia-inducible factor 1-alpha (Homo sapiens) (Q16665 whole entry, looked up): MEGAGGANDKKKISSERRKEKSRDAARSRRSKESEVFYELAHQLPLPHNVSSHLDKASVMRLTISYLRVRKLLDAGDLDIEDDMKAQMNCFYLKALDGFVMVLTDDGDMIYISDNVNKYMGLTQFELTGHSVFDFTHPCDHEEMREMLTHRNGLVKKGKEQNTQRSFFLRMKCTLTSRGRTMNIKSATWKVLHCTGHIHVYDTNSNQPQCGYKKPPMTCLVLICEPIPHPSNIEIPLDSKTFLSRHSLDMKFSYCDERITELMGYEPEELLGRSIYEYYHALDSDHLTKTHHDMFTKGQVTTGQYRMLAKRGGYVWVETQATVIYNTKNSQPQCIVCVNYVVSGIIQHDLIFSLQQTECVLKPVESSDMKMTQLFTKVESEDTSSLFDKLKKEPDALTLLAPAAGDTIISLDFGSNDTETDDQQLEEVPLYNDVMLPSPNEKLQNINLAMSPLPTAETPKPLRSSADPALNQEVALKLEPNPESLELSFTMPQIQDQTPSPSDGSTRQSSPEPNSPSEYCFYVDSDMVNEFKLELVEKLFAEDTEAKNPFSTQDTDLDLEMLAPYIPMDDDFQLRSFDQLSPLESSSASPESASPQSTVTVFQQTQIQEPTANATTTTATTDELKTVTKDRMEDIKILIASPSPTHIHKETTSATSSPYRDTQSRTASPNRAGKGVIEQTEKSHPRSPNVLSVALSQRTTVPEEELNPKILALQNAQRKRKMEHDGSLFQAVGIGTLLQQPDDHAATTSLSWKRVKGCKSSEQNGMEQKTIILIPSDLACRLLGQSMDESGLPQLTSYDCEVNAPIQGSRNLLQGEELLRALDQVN

O=C(O)c1[nH]n(-c2ccc(S(=O)(=O)O)cc2)c(=O)c1N=Nc1ccc(S(=O)(=O)O)cc1
not listed: [19]
inactive: all other assays above

C=CCCCCCCCCCCCC
inactive: all assays above

NCCOCCOCCN
not listed: [9] | [19]
inactive: all other assays above

CC1(C)C(=O)NC(=O)N1CO
not listed: [9] | [19]
inactive: all other assays above
